Measured values as given in PubChem BioAssay.
Values without a mark were called inactive.

Experiment: basal S. cerevisiae growth modulation, no modifier, primary screen, OD600, strain BY4716, 24 h, basal condition (AID 1173)
Details: OD600, 24 h, higher = more signal, called active from +8 up or from −8 down

Structure (SMILES)	z-score
CN1C(=O)C2C=CC(C(O)COCc3ccccc3)N(Nc3ccc([N+](=O)[O-])cc3[N+](=O)[O-])C2C1=O (configuration not stated)	-2.33
COC(=O)C1=CC(c2ccc(CO)cc2)=CC(C2CC2)N(Cc2cc3c(cc2Br)OCO3)C=C1C(=O)OC (configuration not stated)	-3.02
C=CC[C@H](O)c1ccc(O)c(F)c1	-2.36
COc1ccc(C(O)C2C=CC3C(=O)N(c4ccccc4)C(=O)C3N2Nc2ccccc2F)c2ccccc12 (configuration not stated)	-1.71
C=C(COC)C(=O)CC[C@@H](OC(=O)c1ccccc1-c1ccccc1C(=O)O)c1ccccc1OCCO	-1.22
COC(=O)C(CC#Cc1ccc2c(c1)[C@]1(C(=O)N2)[C@H](C(=O)N2CCCCCCC2)[C@H]2C(=O)O[C@H](c3ccccc3)[C@H](c3ccccc3)N2[C@@H]1c1ccc(OCCO)cc1)C(=O)OC	1.43
C[C@H]1C2[C@H](Cc3ccccc3)NC(=O)[C@]23C(=O)N[C@@H](Cc2ccccc2)C(=O)N2CCC[C@H]2C(=O)NC/C=C/CC/C=C/C3[C@@H]2O[C@]12C (some centres not stated)	0.321
CCCC[C@@H](O)C1=C(C)Cn2c(=O)n(-c3ccccc3)c(=O)n2[C@H]1CO	-1.82
CC(C)c1ccc(NN2C(C(O)C3CCCCC3)C=CC3C(=O)N(c4ccccc4)C(=O)C32)cc1 (configuration not stated)	-0.618

Experiment: MM1S myeloma cell viability, profiling panel, resazurin fluorescence, basal, 24 h, PK04 Diversity Set (AID 1174);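 further: MM1S multiple myeloma cell line; test concentration not given here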
Details: higher = more signal, called active from +8 up or from −8 down

Structure (SMILES)	z-score
COCCOC(=O)N1C(=O)[C@@]2(c3cc(C#CCC(C(=O)OC)C(=O)OC)ccc31)[C@H](C(N)=O)[C@H]1C(=O)O[C@H](c3ccccc3)[C@H](c3ccccc3)N1[C@@H]2c1ccccc1OCCO	-1.99
C=C(COC)/C(=C/C[C@@H](OC(C)=O)c1cccc(OCCO)c1)c1cnc2ccccc2c1	-0.732
CC(C)[Si](C#Cc1ccccc1)(O[C@H](c1ccccc1)c1cn(Cc2ccccc2)nn1)C(C)C	0.141
C[C@]1(C(=O)O)c2ccccc2C(=O)N(Cc2cc(C(F)(F)F)cc(C(F)(F)F)c2)[C@H]1c1ccc(CO)cc1	0.385
[N-]=[N+]=NCc1ccccc1[C@H]1OC(c2ccc(OCCCO)cc2)=N[C@@]1(CCS(=O)(=O)c1ccccc1)C(=O)NCCN1CCOCC1	0.285
C=CC[C@@]1(C(=O)NCCCOC)N=C(c2ccc(OCCCO)cc2)O[C@@H]1c1ccccc1CN=[N+]=[N-]	0.961
CC(=O)NCCCC[C@@H]1NC(=O)[C@H]2C[C@@H](C(=O)O)[C@@H](c3cccc(OCCO)c3)N2C1=O	0.441
C=CCNC(=O)[C@H]1[C@@H]2C(=O)O[C@@H](c3ccccc3)[C@@H](c3ccccc3)N2[C@@H](c2ccc(O)cc2)[C@]12C(=O)Nc1ccccc12	0.557
Cc1ccc(S[C@]2(C(=O)NC(C)C)CC(=O)N(Cc3ccccc3)[C@@H]2c2ccc(CO)cc2I)cc1	-3.48
COC(=O)c1ccc(OC)c(/C=C\CC(OC(=O)c2ccncc2)c2ccccc2)c1 (configuration not stated)	0.514
COc1ccc([Si](C)(C)[C@H]2[C@H](CC(=O)N(CCO)Cc3ccccc3)O[C@@]3(C(=O)N(Cc4ccc(N5C(=O)c6cccc7cccc5c67)cc4)c4ccccc43)[C@@H]2C)cc1	-2.21
C=C(C)C1CN([C@H](CO)c2ccccc2)C(=O)/C1=C\c1ccccc1 (some centres not stated)	0.44
C[N+](C)(C)CCCC[C@@H]1NC(=O)[C@H]2C[C@@H](C(=O)NCCCCCN)[C@@H](c3ccc(O)cc3)N2C1=O	0.715
CC(=O)NCCCC[C@@H]1NC(=O)[C@H]2C[C@@H](C(=O)NCCCCCN)[C@@H](c3ccc(O)cc3)N2C1=O	-0.336
O=C1c2ccccc2[C@](Cc2ccccc2I)(C(=O)NCCN2CCOCC2)[C@H](c2ccc(CO)cc2)N1Cc1ccccc1C(F)(F)F	-0.269
CCOC(=O)C[C@H]1[C@H](OC(=O)c2ccc(-c3ccccc3)cc2)[C@@H](NC(=O)c2ccc(-c3ccccc3)cc2)c2cc(OCCCO)ccc2N1C(=O)c1ccccc1	-1.01
COC(=O)C1=CC(CCCO)=CC(c2ccc(CN3CCCC3)cc2)N(C)C=C1C(=O)OC (configuration not stated)	-0.381
CCCC1(C(=O)OC)C=C2C(=C(C(C)C)C(=O)C2C)CN1 (configuration not stated)	-1.13
